Reference: the supplement of paper PMC8728848
This excerpt belongs to a sample that is enriched for the strongest signals.

Columns and labels:
Experiment in all cases: glycan array binding signal (z-score within array); higher = stronger binding
Conditions in all cases: glycan notation: IUPAC condensed, linker removed
[1] = target: Fuc(a1-2)Gal(b1-3)GalNAc(b1-4)[Neu5Ac(a2-3)]Gal(b1-4)Glc
Procedure, shortened: (§1)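 Negative Z-scores can be read as non-binding. The Z-score is calculated within each array and then averaged across arrays of one protein sequence at different concentrations or buffers and across linkers. Arrays, 3228 in all, were curated from the Consortium for Functional Glycomics database and kept only where the protein sequence was available.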

[2] = target: Fuc(a1-2)[Gal(a1-3)]Gal(b1-4)GlcNAc(b1-2)Man
Procedure, shortened: as §1

[3] = target: Fuc(a1-2)[Gal(a1-3)]Gal(b1-4)GlcNAc(b1-2)Man(a1-3)[Fuc(a1-2)[Gal(a1-3)]Gal(b1-4)GlcNAc(b1-2)Man(a1-6)]Man(b1-4)GlcNAc(b1-4)GlcNAc
Procedure, shortened: as §1

[4] = target: Fuc(a1-2)[Gal(a1-3)]Gal(b1-4)GlcNAc(b1-3)GalNAc
Procedure, shortened: as §1

[5] = target: Fuc(a1-2)[Gal(a1-3)]Gal(b1-4)[Fuc(a1-3)]GlcNAc
Procedure, shortened: as §1

Fuc(a1-4)GlcNAc = target: Fuc(a1-4)GlcNAc
Procedure, shortened: as §1

[6] = target: Gal(a1-3)Gal(b1-3)GlcNAc(b1-2)Man(a1-3)[Gal(a1-3)Gal(b1-3)GlcNAc(b1-2)Man(a1-6)]Man(b1-4)GlcNAc(b1-4)GlcNAc
Procedure, shortened: as §1

[7] = target: Gal(a1-3)Gal(b1-3)GlcNAc(b1-3)GalNAc
Procedure, shortened: as §1

[8] = target: Gal(a1-3)Gal(b1-3)[Fuc(a1-4)]GlcNAc(b1-2)Man(a1-3)[Gal(a1-3)Gal(b1-3)[Fuc(a1-4)]GlcNAc(b1-2)Man(a1-6)]Man(b1-4)GlcNAc(b1-4)GlcNAc
Procedure, shortened: as §1

[9] = target: Gal(a1-3)Gal(b1-4)GlcNAc(b1-2)Man
Procedure, shortened: as §1

[10] = target: Gal(a1-3)Gal(b1-4)GlcNAc(b1-2)Man(a1-3)[Gal(a1-3)Gal(b1-4)GlcNAc(b1-2)Man(a1-6)]Man(b1-4)GlcNAc(b1-4)GlcNAc
Procedure, shortened: as §1

[11] = target: Gal(a1-3)Gal(b1-4)GlcNAc(b1-6)GalNAc
Procedure, shortened: as §1

[12] = target: Gal(a1-3)Gal(b1-4)[Fuc(a1-3)]GlcNAc
Procedure, shortened: as §1

Gal(a1-4)Gal(b1-4)Glc = target: Gal(a1-4)Gal(b1-4)Glc
Procedure, shortened: as §1

[13] = target: Gal(a1-4)Gal(b1-4)GlcNAc(b1-2)Man(a1-3)[Gal(a1-4)Gal(b1-4)GlcNAc(b1-2)Man(a1-6)]Man(b1-4)GlcNAc(b1-4)GlcNAc
Procedure, shortened: as §1

Gal(a1-6)Glc = target: Gal(a1-6)Glc
Procedure, shortened: as §1

[14] = target: Gal(b1-3)GlcNAc(b1-3)Gal(b1-4)GlcNAc(b1-2)[Gal(b1-3)GlcNAc(b1-3)Gal(b1-4)GlcNAc(b1-6)]Man(a1-6)[Gal(b1-3)GlcNAc(b1-3)Gal(b1-4)GlcNAc(b1-2)Man(a1-3)]Man(b1-4)GlcNAc(b1-4)[Fuc(a1-6)]GlcNAc
Procedure, shortened: as §1

[15] = target: Gal(b1-3)GlcNAc(b1-3)Gal(b1-4)GlcNAc(b1-3)Gal(b1-4)GlcNAc(b1-2)[Gal(b1-3)GlcNAc(b1-3)Gal(b1-4)GlcNAc(b1-3)Gal(b1-4)GlcNAc(b1-6)]Man(a1-6)[Gal(b1-3)GlcNAc(b1-3)Gal(b1-4)GlcNAc(b1-3)Gal(b1-4)GlcNAc(b1-2)Man(a1-3)]Man(b1-4)GlcNAc(b1-4)[Fuc(a1-6)]GlcNAc
Procedure, shortened: as §1

Gal(b1-4)Gal = target: Gal(b1-4)Gal
Procedure, shortened: as §1

Gal(b1-4)Glc = target: Gal(b1-4)Glc
Procedure, shortened: as §1

[16] = target: Gal(b1-4)GlcNAc(b1-2)Man(a1-3)Man(b1-4)GlcNAc(b1-4)GlcNAc
Procedure, shortened: as §1

[17] = target: Gal(b1-4)GlcNAc(b1-3)Gal(b1-4)GlcNAc
Procedure, shortened: as §1

[18] = target: Gal3S(b1-4)[Fuc(a1-3)]Glc6S
Procedure, shortened: as §1

Gal3S4S(b1-4)GlcNAc = target: Gal3S4S(b1-4)GlcNAc
Procedure, shortened: as §1

Gal3S6S(b1-4)GlcNAc = target: Gal3S6S(b1-4)GlcNAc
Procedure, shortened: as §1

Gal6S(b1-3)GlcNAc = target: Gal6S(b1-3)GlcNAc
Procedure, shortened: as §1

[19] = target: GalNAc(b1-4)GlcNAc(b1-2)Man(a1-3)[GalNAc(b1-4)GlcNAc(b1-2)Man(a1-6)]Man(b1-4)GlcNAc(b1-4)GlcNAc
Procedure, shortened: as §1

GalNAc3S(b1-4)GlcNAc = target: GalNAc3S(b1-4)GlcNAc
Procedure, shortened: as §1

Glc(b1-4)Glc = target: Glc(b1-4)Glc
Procedure, shortened: as §1

[20] = target: GlcNAc(a1-4)Gal(b1-4)GlcNAc(b1-3)Gal(b1-4)GlcNAc
Procedure, shortened: as §1

[21] = target: GlcNAc(a1-4)Gal(b1-4)GlcNAc(b1-3)Gal(b1-4)GlcNAc(b1-3)Gal(b1-4)GlcNAc
Procedure, shortened: as §1

[22] = target: GlcNAc(b1-2)[GlcNAc(b1-4)]Man(a1-3)[GlcNAc(b1-4)][GlcNAc(b1-2)[GlcNAc(b1-6)]Man(a1-6)]Man(b1-4)GlcNAc(b1-4)[Fuc(a1-6)]GlcNAc
Procedure, shortened: as §1

[23] = target: GlcNAc(b1-2)[GlcNAc(b1-6)]Man(a1-6)[GlcNAc(b1-2)Man(a1-3)]Man(b1-4)GlcNAc(b1-4)GlcNAc
Procedure, shortened: as §1

GlcNAc(b1-3)Gal = target: GlcNAc(b1-3)Gal
Procedure, shortened: as §1

[24] = target: GlcNAc(b1-3)Gal(b1-3)GalNAc
Procedure, shortened: as §1

[25] = target: GlcNAc(b1-3)Gal(b1-4)GlcNAc(b1-3)Gal(b1-4)GlcNAc(b1-2)[GlcNAc(b1-3)Gal(b1-4)GlcNAc(b1-3)Gal(b1-4)GlcNAc(b1-6)]Man(a1-6)[GlcNAc(b1-3)Gal(b1-4)GlcNAc(b1-3)Gal(b1-4)GlcNAc(b1-2)Man(a1-3)]Man(b1-4)GlcNAc(b1-4)[Fuc(a1-6)]GlcNAc
Procedure, shortened: as §1

[26] = target: GlcNAc(b1-3)Gal(b1-4)GlcNAc(b1-3)Gal(b1-4)GlcNAc(b1-3)Gal(b1-4)GlcNAc(b1-3)Gal(b1-4)GlcNAc(b1-2)Man(a1-3)[GlcNAc(b1-3)Gal(b1-4)GlcNAc(b1-3)Gal(b1-4)GlcNAc(b1-3)Gal(b1-4)GlcNAc(b1-3)Gal(b1-4)GlcNAc(b1-2)Man(a1-6)]Man(b1-4)GlcNAc(b1-4)GlcNAc
Procedure, shortened: as §1

[27] = target: GlcNAc(b1-3)[GlcNAc(b1-6)]GalNAc
Procedure, shortened: as §1

[28] = target: GlcNAc(b1-4)GlcNAc(b1-4)GlcNAc(b1-4)GlcNAc(b1-4)GlcNAc
Procedure, shortened: as §1

[29] = target: Man(a1-2)Man(a1-2)Man(a1-6)[Man(a1-3)]Man
Procedure, shortened: as §1

Man(a1-2)Man(a1-3)Man = target: Man(a1-2)Man(a1-3)Man
Procedure, shortened: as §1

[30] = target: Man(a1-2)Man(a1-6)[Man(a1-3)]Man(a1-6)[Man(a1-2)Man(a1-2)Man(a1-3)]Man(b1-4)GlcNAc(b1-4)GlcNAc
Procedure, shortened: as §1

[31] = target: Neu5Ac(a2-3)Gal(b1-3)GalNAc(b1-3)Gal(a1-4)Gal(b1-4)Glc
Procedure, shortened: as §1

[32] = target: Neu5Ac(a2-3)Gal(b1-3)GlcNAc(b1-6)GalNAc
Procedure, shortened: as §1

[33] = target: Neu5Ac(a2-3)Gal(b1-4)GlcNAc(b1-3)Gal(b1-4)GlcNAc
Procedure, shortened: as §1

[34] = target: Neu5Ac(a2-3)Gal(b1-4)[Fuc(a1-3)]GlcNAc(b1-3)GalNAc
Procedure, shortened: as §1

[35] = target: Neu5Ac(a2-6)Gal(b1-4)GlcNAc(b1-2)Man(a1-3)[GlcNAc(b1-4)][Neu5Ac(a2-6)Gal(b1-4)GlcNAc(b1-2)Man(a1-6)]Man(b1-4)GlcNAc(b1-4)GlcNAc
Procedure, shortened: as §1

[36] = target: Neu5Ac(a2-6)Gal(b1-4)GlcNAc(b1-2)Man(a1-6)Man(b1-4)GlcNAc(b1-4)GlcNAc
Procedure, shortened: as §1

[37] = target: Neu5Ac(a2-6)Gal(b1-4)GlcNAc(b1-3)Gal(b1-4)GlcNAc(b1-3)Gal(b1-4)GlcNAc(b1-2)Man(a1-3)[Neu5Ac(a2-6)Gal(b1-4)GlcNAc(b1-3)Gal(b1-4)GlcNAc(b1-3)Gal(b1-4)GlcNAc(b1-2)Man(a1-6)]GalNAc
Procedure, shortened: as §1

[38] = target: Neu5Ac(a2-8)Neu5Ac(a2-3)Gal(b1-3)GalNAc(b1-4)[Neu5Ac(a2-8)Neu5Ac(a2-3)]Gal(b1-4)Glc
Procedure, shortened: as §1

[39] = target: Neu5Ac(a2-8)Neu5Ac(a2-3)Gal(b1-4)Glc
Procedure, shortened: as §1

[40] = target: Neu5Ac(a2-8)Neu5Ac(a2-8)Neu5Ac(a2-3)[GalNAc(b1-4)]Gal(b1-4)Glc
Procedure, shortened: as §1

[41] = target: Neu5Gc(a2-3)Gal(b1-3)[Fuc(a1-4)]GlcNAc
Procedure, shortened: as §1

[42] = target: Neu5Gc(a2-3)Gal(b1-4)[Fuc(a1-3)]GlcNAc
Procedure, shortened: as §1

B1: SJCP3842 (Schistosoma japonicum) (protein)
chain: MFKMRIINLVNISTVLLLINLLQTKSRLVGKENGFMLTVSIYGAQLSDKMTSVPVSWTIDYEDPEKSAFKKLVTDSCDTFSEYVKSQIPKGSVDGQCTSHIFQRPGSGSGVSISLTLSFIYVDVTQPDTVALKTELEKHFANFVTIHSHKITQAQFRINQKAIVIPTGDKDAIDGSKWKIIAIIALVALAIVVIGGFIYICVK
glycan array binding signal (z-score) [1]: 0.207 | glycan array binding signal (z-score) [2]: -1.05 | glycan array binding signal (z-score) [3]: 0.46 | glycan array binding signal (z-score) [4]: 0.343 | glycan array binding signal (z-score) [5]: 0.536 | glycan array binding signal (z-score) (Fuc(a1-4)GlcNAc): 4.44 | glycan array binding signal (z-score) [6]: 3.31 | glycan array binding signal (z-score) [7]: 0.153 | glycan array binding signal (z-score) [8]: 2.45 | glycan array binding signal (z-score) [9]: -1.09 | glycan array binding signal (z-score) [10]: -0.76 | glycan array binding signal (z-score) [11]: -0.327 | glycan array binding signal (z-score) [12]: 0.63 | glycan array binding signal (z-score) (Gal(a1-4)Gal(b1-4)Glc): -1.04 | glycan array binding signal (z-score) [13]: 2.55 | glycan array binding signal (z-score) (Gal(a1-6)Glc): -1.59 | glycan array binding signal (z-score) [14]: 1.25 | glycan array binding signal (z-score) [15]: 1.37 | glycan array binding signal (z-score) (Gal(b1-4)Gal): -0.475 | glycan array binding signal (z-score) (Gal(b1-4)Glc): -1.59 | glycan array binding signal (z-score) [16]: -0.919 | glycan array binding signal (z-score) [17]: -0.05 | glycan array binding signal (z-score) [18]: 2.61 | glycan array binding signal (z-score) (Gal3S4S(b1-4)GlcNAc): -0.987 | glycan array binding signal (z-score) (Gal3S6S(b1-4)GlcNAc): 2.36 | glycan array binding signal (z-score) (Gal6S(b1-3)GlcNAc): -0.626 | glycan array binding signal (z-score) [19]: 0.2 | glycan array binding signal (z-score) (GalNAc3S(b1-4)GlcNAc): 0.48 | glycan array binding signal (z-score) (Glc(b1-4)Glc): -0.571 | glycan array binding signal (z-score) [20]: -0.28 | glycan array binding signal (z-score) [21]: 2.47 | glycan array binding signal (z-score) [22]: 0.364 | glycan array binding signal (z-score) [23]: -0.597 | glycan array binding signal (z-score) (GlcNAc(b1-3)Gal): -1.01 | glycan array binding signal (z-score) [24]: -0.211 | glycan array binding signal (z-score) [25]: 1.43 | glycan array binding signal (z-score) [26]: -0.488 | glycan array binding signal (z-score) [27]: -0.578 | glycan array binding signal (z-score) [28]: 0.984 | glycan array binding signal (z-score) [29]: -0.903 | glycan array binding signal (z-score) (Man(a1-2)Man(a1-3)Man): -1.03 | glycan array binding signal (z-score) [30]: -0.995 | glycan array binding signal (z-score) [31]: 0.587 | glycan array binding signal (z-score) [32]: 1.36 | glycan array binding signal (z-score) [33]: 1.89 | glycan array binding signal (z-score) [34]: 2.37 | glycan array binding signal (z-score) [35]: -0.194 | glycan array binding signal (z-score) [36]: 2.88 | glycan array binding signal (z-score) [37]: 4.64 | glycan array binding signal (z-score) [38]: 3.14 | glycan array binding signal (z-score) [39]: -1.34 | glycan array binding signal (z-score) [40]: 0.881 | glycan array binding signal (z-score) [41]: -0.715 | glycan array binding signal (z-score) [42]: 0.854
